59 compounds from PubChem BioAssay AID1671202 (University of Kansas High Throughput Screening Laboratory, 2021) can be followed below.

“And” between values parts separate entries of the source, which are not always exact repeats. Identical values can stand only once. Out of some 190,000 compounds screened, about 6,900 (3.6%) were called active. The entries come from a sample that favours actives as a whole. Unmarked numbers belong to inactive results. Rule as the data show it: active = inhibition above about 50%; inactive = the rest.

The target of this assay is Huntingtin (Homo sapiens) (UniProt P42858). Nature of the assay: mutant huntingtin-calmodulin interaction inhibitors – biochemical, AlphaScreen, primary screen (AID 1671202).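 Also: 0% = both proteins with DMSO and 100% = one protein alone.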 Conditions: AlphaScreen His-mHTT/GST-CaM binding, luminescence; at 15 µM, stronger effect = higher value. In general terms: In Alpha technology, singlet oxygen from a donor bead excites a nearby acceptor bead.
Chain of Huntingtin (Homo sapiens) (P42858 whole entry, looked up, stated change not applied): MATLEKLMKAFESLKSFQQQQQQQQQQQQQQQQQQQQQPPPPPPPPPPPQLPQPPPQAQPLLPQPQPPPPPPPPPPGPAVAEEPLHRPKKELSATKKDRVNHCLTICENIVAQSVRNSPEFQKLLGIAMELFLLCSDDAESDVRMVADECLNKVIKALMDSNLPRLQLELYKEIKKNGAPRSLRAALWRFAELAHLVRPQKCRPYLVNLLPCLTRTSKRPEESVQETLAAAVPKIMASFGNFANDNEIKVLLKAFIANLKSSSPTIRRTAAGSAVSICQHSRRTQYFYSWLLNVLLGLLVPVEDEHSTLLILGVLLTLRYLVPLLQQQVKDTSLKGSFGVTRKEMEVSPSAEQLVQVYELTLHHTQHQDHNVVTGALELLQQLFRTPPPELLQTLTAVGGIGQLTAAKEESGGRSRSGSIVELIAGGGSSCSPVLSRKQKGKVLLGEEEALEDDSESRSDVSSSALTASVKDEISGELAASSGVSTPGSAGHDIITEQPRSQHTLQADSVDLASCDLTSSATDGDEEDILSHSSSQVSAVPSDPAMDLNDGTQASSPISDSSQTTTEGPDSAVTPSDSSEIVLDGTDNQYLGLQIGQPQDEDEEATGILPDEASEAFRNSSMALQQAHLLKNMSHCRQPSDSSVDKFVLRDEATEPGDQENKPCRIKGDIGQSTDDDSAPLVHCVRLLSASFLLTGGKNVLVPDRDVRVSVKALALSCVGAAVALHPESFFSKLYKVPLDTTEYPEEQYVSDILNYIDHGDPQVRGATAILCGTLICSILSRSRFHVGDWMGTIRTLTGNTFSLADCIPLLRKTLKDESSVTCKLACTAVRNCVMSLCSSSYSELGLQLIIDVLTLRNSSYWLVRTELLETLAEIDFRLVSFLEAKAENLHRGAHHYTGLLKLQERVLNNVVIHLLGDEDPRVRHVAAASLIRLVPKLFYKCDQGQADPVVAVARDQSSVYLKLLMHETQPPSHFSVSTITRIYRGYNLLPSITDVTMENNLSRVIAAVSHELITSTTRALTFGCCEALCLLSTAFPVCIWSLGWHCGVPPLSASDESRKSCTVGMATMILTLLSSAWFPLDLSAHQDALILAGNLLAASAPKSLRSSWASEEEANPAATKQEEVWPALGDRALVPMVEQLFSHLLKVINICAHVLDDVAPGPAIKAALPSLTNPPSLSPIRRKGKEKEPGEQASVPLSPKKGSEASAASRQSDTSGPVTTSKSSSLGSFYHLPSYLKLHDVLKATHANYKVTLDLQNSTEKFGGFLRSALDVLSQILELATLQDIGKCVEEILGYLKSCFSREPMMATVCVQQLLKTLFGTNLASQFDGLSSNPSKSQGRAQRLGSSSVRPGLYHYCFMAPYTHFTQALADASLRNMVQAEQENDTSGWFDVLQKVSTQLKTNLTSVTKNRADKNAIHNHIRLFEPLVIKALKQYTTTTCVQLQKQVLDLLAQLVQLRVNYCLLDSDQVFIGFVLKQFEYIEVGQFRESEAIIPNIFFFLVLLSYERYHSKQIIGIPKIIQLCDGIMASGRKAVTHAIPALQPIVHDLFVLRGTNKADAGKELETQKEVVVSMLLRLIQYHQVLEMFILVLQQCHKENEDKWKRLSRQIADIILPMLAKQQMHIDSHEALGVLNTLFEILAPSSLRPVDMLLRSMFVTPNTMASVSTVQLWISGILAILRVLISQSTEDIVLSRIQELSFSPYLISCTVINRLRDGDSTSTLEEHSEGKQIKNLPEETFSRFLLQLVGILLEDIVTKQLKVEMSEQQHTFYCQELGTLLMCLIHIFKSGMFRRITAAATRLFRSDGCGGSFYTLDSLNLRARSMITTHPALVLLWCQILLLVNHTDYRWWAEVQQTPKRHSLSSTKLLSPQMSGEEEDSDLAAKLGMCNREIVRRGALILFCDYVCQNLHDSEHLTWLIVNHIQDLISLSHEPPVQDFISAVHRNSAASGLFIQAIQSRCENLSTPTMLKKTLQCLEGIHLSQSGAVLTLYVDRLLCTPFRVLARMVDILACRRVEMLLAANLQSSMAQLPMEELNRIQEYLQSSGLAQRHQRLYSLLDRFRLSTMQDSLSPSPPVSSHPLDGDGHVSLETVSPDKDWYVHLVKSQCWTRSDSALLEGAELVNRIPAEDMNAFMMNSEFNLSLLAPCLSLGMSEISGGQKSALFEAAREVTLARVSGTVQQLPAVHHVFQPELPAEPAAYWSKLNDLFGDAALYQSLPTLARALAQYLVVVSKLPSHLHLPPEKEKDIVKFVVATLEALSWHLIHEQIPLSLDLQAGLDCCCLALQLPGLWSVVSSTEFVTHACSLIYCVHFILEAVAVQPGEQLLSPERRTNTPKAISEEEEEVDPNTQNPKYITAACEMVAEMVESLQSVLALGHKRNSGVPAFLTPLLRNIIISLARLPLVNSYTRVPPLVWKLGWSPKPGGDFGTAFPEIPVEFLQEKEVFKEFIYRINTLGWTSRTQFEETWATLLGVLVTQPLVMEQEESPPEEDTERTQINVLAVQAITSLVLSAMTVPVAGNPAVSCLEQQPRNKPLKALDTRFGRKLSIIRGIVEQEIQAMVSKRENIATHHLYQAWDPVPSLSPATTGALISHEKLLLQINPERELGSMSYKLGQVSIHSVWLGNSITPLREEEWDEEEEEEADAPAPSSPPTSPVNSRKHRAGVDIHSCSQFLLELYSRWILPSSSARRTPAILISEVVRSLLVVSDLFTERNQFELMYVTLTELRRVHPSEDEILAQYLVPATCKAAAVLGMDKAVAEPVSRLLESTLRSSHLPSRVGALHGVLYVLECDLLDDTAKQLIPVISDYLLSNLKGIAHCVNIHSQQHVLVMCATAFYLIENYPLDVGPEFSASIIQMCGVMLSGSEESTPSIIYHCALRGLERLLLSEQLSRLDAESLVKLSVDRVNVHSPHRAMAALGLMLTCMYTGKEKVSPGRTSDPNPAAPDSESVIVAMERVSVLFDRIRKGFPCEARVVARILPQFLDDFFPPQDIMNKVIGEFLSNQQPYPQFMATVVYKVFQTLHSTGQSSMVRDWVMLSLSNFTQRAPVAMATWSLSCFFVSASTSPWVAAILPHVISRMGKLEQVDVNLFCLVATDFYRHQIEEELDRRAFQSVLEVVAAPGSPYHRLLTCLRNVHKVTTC
As usually defined, the inhibition is the drop in the measured response relative to a control, in per cent. `O=S(=O)(c1cccs1)N(c1ccccc1)C(F)F`: the inhibition is -18.8%.
With `CNC(=O)N1CCc2nc3cc(-c4ccc(OC)cc4)[nH]n3c(=O)c2C1` the figure was 9.34%.
Take `N#CCSc1nc2c(c(=O)n1Cc1ccccc1)C1(CCCC1)Cc1ccccc1-2`: the inhibition was -2.7%.
For `COc1cc(OC)c2c(c1)OC(=O)CC2c1cc(OC)c(OC)c(OC)c1` (centres undefined), the inhibition was 3.2%.
Consider `COc1ccc(C(=O)N2CCC(c3cc(N)on3)CC2)cc1F`, for which the inhibition is 3.7%.
As for `O=C(CSc1ccc(C(F)(F)F)cc1[N+](=O)[O-])Nc1ccccc1Cl`, the inhibition was 8%.
`COc1ccc(C2SCCN2C(=O)c2cc3ccccc3oc2=O)cc1` (centres undefined): the inhibition was 0%.
For `C=CS(=O)(=O)N(Cc1nnn(Cc2ccccc2)c1Br)[C@H](C(=O)OC)C(C)C`, the inhibition is -13.3%.
For the compound `CC(C)C[C@@H]1COc2cc(N3CCC[C@@H]3CO)ccc2S(=O)(=O)N1`, the inhibition is -7.7%.
Take `Cc1ccc(C(=O)N2CCC(CCNS(=O)(=O)c3ccc(C(C)C)cc3)CC2)cc1`: the inhibition was 53.6% (active).
Next, `CCCC(=O)N1CCc2c(c(C(=O)NCc3cccc(C)c3)nn2C)C1`: 35.7%; `CCCC(=O)N1CCN(c2nc3c(s2)c(C)nn3-c2ccc(F)cc2)CC1`: 0.3%; `CCCc1ccc(OCC(O)CN2CCN(C(=O)OCC)CC2)cc1` (centres undefined): 24.7%.
As for `COc1ccccc1N1CCN(C(=O)c2cn3ccc(C)cc3n2)CC1`, the inhibition was 0.9%.
As to `Cn1nc(COc2ccc(F)cc2)c2c1CCN(C(=O)Nc1ccc(F)cc1)C2`, the inhibition is 80% (active).
Next, `CCOc1ccc(C(=O)Nc2cc([N+](=O)[O-])ccc2C)cc1`: -0.3%; `O=[N+]([O-])c1ccc(N2CCN(S(=O)(=O)c3ccc(Br)s3)CC2)cc1`: 7%.
As for `CCCN1CCN(C(=O)c2cccc(C3CCCN(C(=O)NCC)C3)c2)CC1` (centres undefined), the inhibition was 10.7%.
Next, `COC(=O)C1CN(CCc2ccccc2)CCS(=O)(=O)N1Cc1ccc(F)cc1` (centres undefined): 50.6% (active).
As to `O=C1C2C3C=CC(C3)C2C(=O)N1c1ccc(Nc2ccc3c(c2)CCC3)c([N+](=O)[O-])c1` (centres undefined), the inhibition is 74% (active).
For `CC(C)(C)CC(=O)N1CCN(c2nc(CN3CCCCCC3)cs2)CC1`, the inhibition was -9.3%.
For the compound `COc1ccc(-c2csc(Nc3ccc(O)cc3)n2)cc1`, the inhibition is 61.1% (active).
With `COc1ccc(-c2csc(=Nc3ccccc3)n2C)cc1`, the inhibition was 29%.
Regarding `CC(Oc1ccccc1)C(=O)Nc1nc(-c2ccccc2)cs1` (centres undefined), the inhibition is -30%.
Next, `COc1cccc(C(=O)N2CCC(c3nnc(C(F)(F)F)o3)CC2)c1OC`: -7.5%; `O=S1(=O)c2ccccc2S(=O)(=O)N1c1cc(F)ccc1F`: 6%.
As to `CC(C)C1N=C2c3ccccc3N=C(SCC(=O)c3ccc(O)c(O)c3)N2C1=O` (centres undefined), the inhibition was 20%.
Consider `CC(C)N1C/C(=C\c2ccsc2)C(=O)/C(=C/c2ccsc2)C1`, for which the inhibition is 45%.
In the case of `Cc1nc(-c2cccs2)c(CCC(=O)Nc2cccc3cccnc23)s1`, the inhibition was 8.1%.
With `Clc1cccc(N2CCN(Cc3cccnc3)CC2)c1`, the inhibition was 1%.
Next, `O=C(NC1CCCCC1)C1CC(c2ccc(F)cc2)=NO1` (centres undefined): -5.78%; `COc1ccc(C(=O)Nc2nc3ccccc3s2)cc1Br`: -8%; `CC(C)CNC(=O)C(=O)NCC(c1ccco1)S(=O)(=O)c1cccs1` (centres undefined): -9.6%.
With `N#Cc1ccc(C(=O)N2CCCC(c3ccnc(Nc4cccc(F)c4)n3)C2)cc1` (centres undefined), the inhibition was 6.41%.
Regarding `COc1ccc(-n2nc3c(c2NC(=O)c2cccc(OC)c2OC)CS(=O)C3)cc1` (centres undefined), the inhibition is 5%.
With `O=C(c1cccs1)N1CCN(C2=NN=C(c3ccccc3)CS2)CC1` the figure was 86.5% (active); with `COc1ccc(CC(=O)Nc2ccccc2F)cc1`, 0.5%; with `Cc1ccc(S(=O)(=O)N2CCC(=O)N([C@H](COCc3ccccc3)Cc3ccccc3)CC2)cc1`, -1.2% and -4%.
`COc1ccc(-c2nc(COc3cc(C)ccc3F)no2)cc1`: the inhibition is -32.4%.
For `CCN(c1ccc(F)cc1)S(=O)(=O)c1ccc2[nH]cc(C(=O)NCCN(C)C)c(=O)c2c1`, the inhibition was 3%.
With `COc1cc2c(cc1OC)C(C(=O)O)C(c1cccc([N+](=O)[O-])c1)N(C)C2=O` (centres undefined) the figure was 0%; with `O=C1C[C@@H]2c3c(cccc3CN1Cc1ccccc1)C[C@@H](O)[C@H]2O`, 1.6%.
In the case of `COc1ccc(C2C3=C(CC(C)(C)CC3=O)N=C3c4ccccc4C(=O)C32)cc1` (centres undefined), the inhibition is 62% (active).
On to `O=C(CSc1ccccn1)c1ccc(Br)cc1`, for which the inhibition was -42.4%.
Consider `COc1ccc(C2=NOC(C(=O)N3CCN(c4ccccc4)CC3)C2)cc1` (centres undefined), for which the inhibition is -6.03%.
With `O=C(c1ccncc1)N1N=C(c2ccc(Cl)cc2)CC1(O)C(F)(F)F` (centres undefined) the figure was 58% (active); with `COc1ccc(C2=NOC(C(=O)N3CCC4(CC3)OCCO4)C2)cc1OC` (centres undefined), -8.22%; with `O=C(c1ccccc1)N1CCCC(c2ccnc(Nc3ccccc3)n2)C1` (centres undefined), 43.6%.
For `COc1cc(C=Nc2oc(C)c(C)c2C#N)ccc1O`, the inhibition was 6%.
Next, `CC(C)C(=O)N(C)CC(=O)N1N=C(c2ccc(F)cc2)CC1c1ccc(F)cc1` (centres undefined): 29.5%; `N#Cc1sc2nc(-c3cccs3)ccc2c1N`: 5% and -18.7%.
Take `COc1ccc(C2=N/C(=C\c3cccc([N+](=O)[O-])c3)C(=O)O2)c(Br)c1`: the inhibition is 3%.
Consider `CCc1ccccc1NC(=O)NCCNc1cc(-n2nc(C)cc2C)nc(C)n1`, for which the inhibition was -5.7%.
With `CC1(C)CC(=O)C2=C(C1)c1c(ccc3ncccc13)NC2c1ccc([N+](=O)[O-])cc1` (centres undefined), the inhibition was 54% (active).
Next, `Cc1nc2sccn2c1-c1csc(Nc2ncccn2)n1`: 3%.
As for `CC(=O)NC(c1cccs1)c1cc(Cl)c2cccnc2c1O` (centres undefined), the inhibition is 70% (active) and 100% (active).
On to `C=CCSC1=C(C#N)C(c2ccco2)C(C(=O)Nc2ccccc2OC)=C(C)N1` (centres undefined), for which the inhibition is 8%.
Next, `O=C1CC[C@@]23CCCN2C(=O)CCC[C@H]3[C@H]1Cc1ccccc1`: 1.2%.
Turning to `CC(C)Cn1c(C2CCN(C(=O)c3n[nH]c4c3CCCC4)C2)nc2ccncc21` (centres undefined), the inhibition was 5.16%.
